Laboratory results reported in PubChem BioAssay (NCATS).
Records with an inconclusive call do not appear. Activity calls are given as the source filed them. The call rests on the fitted dose curve; in most records, active means well fitted inhibition curve with a large enough effect; inconclusive means small, poorly fitted or top-dose-only effect; inactive means no such curve, though single readings can be large or run the other way.

Test system: Zika virus NS2B-NS3 protease (unlinked complex)
Experiment: Primary screen GU Rhodamine qHTS for Zika virus inhibitors: Unlinked NS2B-NS3 protease assay (AID 1347159); further: nearly all actives have a fitted effect of over 60% in size
Conditions: Recombinant ZIKV NS2B-NS3 protease, Rhodamine110 substrate fluorescence; series mostly up to 107 µM; activity change, negative = inhibition: at the top concentration
How it was run: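 Unlinked NS2B/NS3, 25 nM; Rhod110 peptide, 1.5 microM; compounds, up to 114 microM. Reaction run 15 min at RT in 10 mM Tris-HCl pH 8.0, 0.01% Tween 20; kinetic fluorescence change fitted with a 4-parameter Hill model.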
On the % scale 0 is the no-effect control and ±100 the full control effect; potency means the concentration at half of the fitted maximal effect.

Compound | activity change, negative = inhibition | Potency
CC(C)(O)[C@@H]1CC[C@]2(CO)[C@@H](O)CC[C@](C)(O)[C@H]2[C@@H]1O[C@@H]1O[C@H](CO)[C@@H](O)[C@H](O)[C@H]1O | 0.176% [at 57.1 µM] (inactive) | –
CCN(CCN(C)C)C(=O)CNCc1cc(C(N)=O)ccn1 | -14.5% (inactive) | –
COc1ccc(C2(O)c3ccccc3NC(=O)C2OC)cc1 (stereo not drawn) | -17.2% (inactive) | –
CC(=O)O[C@@H]1[C@@H](O)[C@H](C)O[C@@H](O[C@H]2[C@@H]3C=CO[C@@H](O[C@@H]4O[C@H](CO)[C@@H](O)[C@H](O)[C@H]4OC(C)=O)[C@@H]3[C@@]3(CO)O[C@@H]23)[C@@H]1OC(=O)/C=C/c1ccc(O)cc1 | -20.5% [at 32.5 µM] (inactive) | –
CC(=O)c1ccc(O[C@@H]2OC[C@@H](O)[C@H](O)[C@H]2O[C@]2(CO)O[C@H](CO)[C@@H](O)[C@@H]2O)c(O)c1 | 5.7% [at 57.1 µM] (inactive) | –
COc1cc2c(cc1O)C(c1ccc(O)cc1)C(C)C(C)C2 (stereo not drawn) | – | 39.8 µM (active)
CC(=O)OC1CC2(C)C(CCC(C)C23Cc2c(O)cc4c(c2O3)CNC4=O)C(C)(C)C1O (stereo not drawn) | -23.1% [at 57.1 µM] (inactive) | –
COc1ccc(/C=C/C(=O)N2CCCC2)cc1 | -21.4% (inactive) | –
C=C1CCC2C(C)(C(=O)O)CCCC2(C)C1CC/C(C)=C\CO (stereo not drawn) | 20.4% (inactive) | –
CC1=C(C(=O)OC2OC(COC3OC(CO)C(O)C(O)C3O)C(O)C(O)C2O)C(C)(C)CCC1 (stereo not drawn) | -9.92% [at 57.1 µM] (inactive) | –
CC(C)(OC1OC(CO)C(O)C(O)C1O)C1CCC(O)(CO)C2CC(=O)C(C)(O)C2C1 (stereo not drawn) | 0.742% [at 57.1 µM] (inactive) | –
CC(C)(O)C1CCC2(C)CCCC(C)(O)C2C1 (stereo not drawn) | 5.67% (inactive) | –
Cc1oc(S(=O)(=O)N2CCCCC2)cc1NC(=O)Nc1ccccc1 | -22.1% (inactive) | –
